5 molecules from PubChem BioAssay (EPA / NIEHS) can be followed below.

Values joined by “and” are separate entries in the source; they are usually repeats but may differ in a detail not shown here. Equal values may be shown once. Records with an inconclusive call do not appear. More than one record can exist for a structure, and the calls need not agree. Active and inactive are the calls of the source. The calls were made as follows, unless noted: active = hit-call score of the fitted dose curve at least 0.9, where 1 is the maximum; inactive = score below 0.9.

Experiment [1] has as its target Paired box protein Pax-6 (Homo sapiens) (UniProt P26367). Description: ATG_Pax6_CIS: Attagene CIS-FACTORIAL HepG2 Assay for human Paired Box 6 (PAX6) (AID 2282956). Particulars: HepG2 CIS-FACTORIAL PAX6 reporter transcription, RNA readout; actives raise or lower the signal. The method in brief:
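Transient MRTU transfection of HepG2 → compound exposure 24 h → TriZol RNA, oligo(dT) RT → PCR, 6-FAM primer extension, HpaI cut → capillary electrophoresis; activity fitted both directions against DMSO.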

The nature of experiment [2]: ATG_PXRE_CIS: Attagene CIS-FACTORIAL HepG2 Assay for human Pregnane X Receptor Element (PXRE) (AID 2282957). Particulars: HepG2 Attagene CIS-FACTORIAL PXRE reporter, mRNA; actives raise or lower the signal. The method in brief: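 Transiently transfected HepG2 cells were dosed and incubated for 24 h. RNA was then isolated, DNase-treated, reverse-transcribed and reporter sequences amplified. Labeled, HpaI-digested fragments were quantified by capillary electrophoresis against DMSO.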

Experiment [3] can be described thus: ATG_PPRE_CIS: Attagene CIS-FACTORIAL HepG2 Assay for human Peroxisome Proliferator-activated Response Element (PPRE) (AID 2282958). Particulars: HepG2 PPRE cis-element reporter, Attagene transcription factor profiling; actives raise or lower the signal. In a few lines:
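HepG2 cells are transiently transfected with multiplexed cis-promoter reporter units to report endogenous PPAR activity. After 24 h dosing, reporter mRNA is read by RT-PCR and capillary electrophoresis. Fitting is bidirectional against DMSO.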

Experiment [4] in a line: ATG_RORE_CIS: Attagene CIS-FACTORIAL HepG2 Assay for human RAR-related Orphan Receptor Element (RORE) (AID 2282959). Particulars: HepG2 Attagene cis-factorial RORE reporter, mRNA; actives raise or lower the signal. The method in brief:
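HepG2 cells carrying transiently transfected cis-regulated reporter units; RORE-driven reporter mRNA quantified 24 h post-dosing by RT-PCR, 6-FAM primer extension, HpaI digestion and capillary electrophoresis. Bidirectional fit versus DMSO.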

Experiment [5] in a line: ATG_Sox_CIS: Attagene CIS-FACTORIAL HepG2 Assay for human SRY-box transcription factor (SOX) (AID 2282960). Particulars: HepG2 Attagene cis-factorial SOX reporter, mRNA; actives raise or lower the signal. The method in brief:
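HepG2 cells transiently transfected with multiple cis-regulated reporter units, then dosed for 24 h. Reporter mRNA quantified by RT-PCR, fluorescent labelling, HpaI digestion and capillary electrophoresis; bidirectional fit versus DMSO.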

Experiment [6] addresses Transcription factor Sp1 (Homo sapiens) (UniProt P08047). Description: ATG_Sp1_CIS: Attagene CIS-FACTORIAL HepG2 Assay for human Specificity Protein 1 (Sp1) (AID 2282961). Particulars: HepG2 Sp1 cis-reporter transcription, actives raise or lower the signal. The method in brief: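 HepG2 cells transiently transfected with multiplexed cis-regulated reporter constructs, chemical exposure 24 h. Reporter mRNA quantified by RT-PCR with capillary electrophoresis; bidirectional fit relative to DMSO.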

Experiment [7] can be described thus: ATG_SREBP_CIS: Attagene CIS-FACTORIAL HepG2 Assay for human Sterol Regulatory Element Binding (SREBP) (AID 2282962). Particulars: HepG2 Attagene cis-factorial SREBP reporter, mRNA; actives raise or lower the signal. In a few lines:
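Transfected HepG2 (cis-regulated reporter library, endogenous TFs) → compound 24 h → total RNA → oligo(dT) RT → reporter-specific PCR → FAM primer extension, HpaI cut → CE fluorescence. Fit bidirectional vs DMSO.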

For experiment [8], the target named is Signal transducer and activator of transcription 3 (Homo sapiens) (UniProt P40763). The experiment in a line: ATG_STAT3_CIS: Attagene CIS-FACTORIAL HepG2 Assay for human Signal Transducer and Activator of Transcription 3 (STAT3) (AID 2282963). Particulars: HepG2, Attagene cis-factorial STAT3 reporter transcription; actives raise or lower the signal. The method in brief: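 Transcript-level reporter assay. HepG2 transient MRTU transfection, 24 h exposure, fluorescence detection after RT-PCR and CE; DMSO baseline.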
Chain of Signal transducer and activator of transcription 3 (Homo sapiens) (P40763 whole entry, looked up): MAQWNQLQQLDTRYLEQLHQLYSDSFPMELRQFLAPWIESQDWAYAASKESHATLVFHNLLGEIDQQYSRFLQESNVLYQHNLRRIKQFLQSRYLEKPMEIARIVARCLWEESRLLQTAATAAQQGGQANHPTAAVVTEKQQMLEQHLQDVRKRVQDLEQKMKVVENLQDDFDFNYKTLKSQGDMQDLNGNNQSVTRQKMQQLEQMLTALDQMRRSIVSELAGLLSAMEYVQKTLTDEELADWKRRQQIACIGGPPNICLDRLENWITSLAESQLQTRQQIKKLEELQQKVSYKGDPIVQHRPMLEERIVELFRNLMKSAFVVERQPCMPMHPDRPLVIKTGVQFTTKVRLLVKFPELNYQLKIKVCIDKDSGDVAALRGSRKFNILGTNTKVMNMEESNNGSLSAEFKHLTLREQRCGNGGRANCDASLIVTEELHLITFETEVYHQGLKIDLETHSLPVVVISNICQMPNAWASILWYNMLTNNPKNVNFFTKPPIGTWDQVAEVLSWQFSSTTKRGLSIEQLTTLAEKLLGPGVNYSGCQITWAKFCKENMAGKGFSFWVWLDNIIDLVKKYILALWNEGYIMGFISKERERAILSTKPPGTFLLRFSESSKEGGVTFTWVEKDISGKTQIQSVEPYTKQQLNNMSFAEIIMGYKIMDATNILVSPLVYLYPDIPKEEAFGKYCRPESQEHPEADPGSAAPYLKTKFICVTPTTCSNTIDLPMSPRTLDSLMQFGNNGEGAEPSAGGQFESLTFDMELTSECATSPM

The nature of experiment [9]: ATG_TA_CIS: Attagene CIS-FACTORIAL HepG2 Assay for human TA Basal Promoter (AID 2282964). Particulars: HepG2 Attagene CIS-factorial TA basal promoter reporter; actives raise or lower the signal. In a few lines: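 Transient MRTU transfection of HepG2 preceded 24 h compound exposure. Reporter mRNA levels were then read by RT-PCR with capillary electrophoresis, and this background-control endpoint was fitted bidirectionally to DMSO.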

Experiment [10] in a line: ATG_TCF_b_cat_CIS: Attagene CIS-FACTORIAL HepG2 Assay for human T-Cell-Factor with beta-catenin (TCF/b-cat) (AID 2282965). Particulars: HepG2 TCF/beta-catenin cis-reporter transcription, actives raise or lower the signal. In a few lines: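 Using capillary electrophoresis as the read-out, labelled reporter cDNA fragments from transiently transfected HepG2 were sized and quantified. Exposure lasted 24 hours; activity in either direction was referenced to DMSO.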

A short description of experiment [11]: ATG_TAL_CIS: Attagene CIS-FACTORIAL HepG2 Assay for human TAL Basal Promoter (AID 2282966).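 Also: background control endpoint measuring basal TAL promoter reporter mRNA not a specific factor.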 Particulars: HepG2 Attagene cis-factorial TAL promoter reporter; actives raise or lower the signal. The method in brief:
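Readout: reporter mRNA, fluorescence by CE. System: HepG2, transient multi-reporter transfection, endogenous TF activity. Exposure: 24 h. Analysis: bidirectional, DMSO-normalized; background control.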

The nature of experiment [12]: ATG_TGFb_CIS: Attagene CIS-FACTORIAL HepG2 Assay for human Transforming Growth Factor (TGF) (AID 2282967). Particulars: HepG2 Attagene CIS TGFb reporter, mRNA transcription; actives raise or lower the signal. In a few lines: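 After a 24-hour incubation with compound, transfected HepG2 cells were lysed for RNA; reporter cDNA was amplified, fluorescently end-labeled and separated by CE. DMSO served as baseline for bidirectional fits.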

Experiment [13] can be described thus: ATG_VDRE_CIS: Attagene CIS-FACTORIAL HepG2 Assay for human Vitamin D Receptor Element (VDRE) (AID 2282968). Particulars: HepG2 VDRE cis-reporter transcription, actives raise or lower the signal. In a few lines:
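RT-PCR/CE readout of reporter mRNA; HepG2, transient transfection, 24 h dosing; DMSO baseline; bidirectional analysis.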

Experiment [14] addresses Estrogen receptor (Homo sapiens) (UniProt P03372). The experiment in a line: ATG_ERa_TRANS: Attagene TRANS-FACTORIAL HepG2 Assay for human Estrogen Receptor alpha (ERa) (AID 2282970; active = hit-call score of the fitted dose curve at least 0.9, where 1 is the maximum). Particulars: HepG2 Attagene TRANS ERa GAL4 reporter, mRNA. The method in brief:
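Transactivation via ERa-Gal4 chimera in HepG2; 24 hour incubation; reporter mRNA detected by fluorescence RT-PCR and capillary electrophoresis.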

Experiment [15] concerns the target X-box-binding protein 1 (Homo sapiens) (UniProt P17861). Description: ATG_Xbp1_CIS: Attagene CIS-FACTORIAL HepG2 Assay for human X-box Binding Protein 1 (XBP1) (AID 2282972). Particulars: HepG2 XBP1 cis-element reporter, Attagene multiplex; actives raise or lower the signal. The method in brief:
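HepG2, transient MRTU transfection (cis-promoter driven), 24 h compound exposure. Total RNA → oligo(dT) RT → PCR → 6-FAM labeling → HpaI cut → CE. Bidirectional fit vs DMSO.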

For experiment [16], the target named is Steroid hormone receptor ERR1 (Homo sapiens) (UniProt P11474). The experiment in a line: ATG_ERRa_TRANS: Attagene TRANS-FACTORIAL HepG2 Assay for human Estrogen-Related Receptor alpha (ERRa) (AID 2282971; active = hit-call score of the fitted dose curve at least 0.9, where 1 is the maximum). Particulars: HepG2 Attagene TRANS reporter, ERRa transactivation. In a few lines:
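HepG2 cells were transiently transfected with multiple GAL4-UAS reporter units, then dosed with compound for 24 h. Total RNA was reverse-transcribed, reporter cDNA PCR-amplified and fluorescently labelled, and fragments resolved by capillary electrophoresis; induction was compared with DMSO.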

Experiment [17] can be described thus: ATG_M_19_TRANS: Attagene TRANS-FACTORIAL HepG2 Assay for M19 Transcription Factor (Internal Marker) (AID 2282974; active = hit-call score of the fitted dose curve at least 0.9, where 1 is the maximum). Particulars: HepG2 Attagene TRANS-FACTORIAL M19 internal marker reporter. The method in brief: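 HepG2 transiently transfected with GAL4-UAS multiplex reporter constructs, exposed 24 h; reporter RNA quantified by RT-PCR, 6-FAM labeling, HpaI digestion and capillary electrophoresis; internal background marker fitted upward versus DMSO.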

The target in experiment [18] is Nuclear receptor subfamily 1 group I member 3 (Homo sapiens) (UniProt Q14994). Description: ATG_CAR_TRANS: Attagene TRANS-FACTORIAL HepG2 Assay for human Constitutive Androstane Receptor (CAR) (AID 2282969; active = hit-call score of the fitted dose curve at least 0.9, where 1 is the maximum;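 also: activators raise reporter mRNA above DMSO so AC50 marks induction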). Particulars: HepG2 Attagene TRANS-FACTORIAL CAR reporter. In a few lines: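 HepG2 cells transiently transfected with multiplexed GAL4-UAS reporter units expressing chimeric NR-Gal4 proteins; compound exposure 24 h. Reporter mRNA measured by RT-PCR, 6-FAM labelling, HpaI digestion and capillary electrophoresis; gain-of-signal fitted against DMSO baseline.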
Chain of Nuclear receptor subfamily 1 group I member 3 (Homo sapiens) (Q14994 whole entry, looked up, the tested form may be a part): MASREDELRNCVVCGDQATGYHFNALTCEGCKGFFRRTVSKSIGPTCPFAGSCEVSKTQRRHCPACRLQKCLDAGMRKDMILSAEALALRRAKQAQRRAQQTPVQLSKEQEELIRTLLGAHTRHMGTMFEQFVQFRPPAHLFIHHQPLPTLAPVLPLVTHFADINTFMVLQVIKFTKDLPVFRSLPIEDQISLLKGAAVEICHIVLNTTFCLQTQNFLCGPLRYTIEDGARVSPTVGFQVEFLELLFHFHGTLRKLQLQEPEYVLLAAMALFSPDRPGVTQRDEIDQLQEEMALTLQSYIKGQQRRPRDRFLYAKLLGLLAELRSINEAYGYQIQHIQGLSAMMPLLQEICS

Chain of Transcription factor Sp1 (Homo sapiens) (P08047 whole entry, looked up): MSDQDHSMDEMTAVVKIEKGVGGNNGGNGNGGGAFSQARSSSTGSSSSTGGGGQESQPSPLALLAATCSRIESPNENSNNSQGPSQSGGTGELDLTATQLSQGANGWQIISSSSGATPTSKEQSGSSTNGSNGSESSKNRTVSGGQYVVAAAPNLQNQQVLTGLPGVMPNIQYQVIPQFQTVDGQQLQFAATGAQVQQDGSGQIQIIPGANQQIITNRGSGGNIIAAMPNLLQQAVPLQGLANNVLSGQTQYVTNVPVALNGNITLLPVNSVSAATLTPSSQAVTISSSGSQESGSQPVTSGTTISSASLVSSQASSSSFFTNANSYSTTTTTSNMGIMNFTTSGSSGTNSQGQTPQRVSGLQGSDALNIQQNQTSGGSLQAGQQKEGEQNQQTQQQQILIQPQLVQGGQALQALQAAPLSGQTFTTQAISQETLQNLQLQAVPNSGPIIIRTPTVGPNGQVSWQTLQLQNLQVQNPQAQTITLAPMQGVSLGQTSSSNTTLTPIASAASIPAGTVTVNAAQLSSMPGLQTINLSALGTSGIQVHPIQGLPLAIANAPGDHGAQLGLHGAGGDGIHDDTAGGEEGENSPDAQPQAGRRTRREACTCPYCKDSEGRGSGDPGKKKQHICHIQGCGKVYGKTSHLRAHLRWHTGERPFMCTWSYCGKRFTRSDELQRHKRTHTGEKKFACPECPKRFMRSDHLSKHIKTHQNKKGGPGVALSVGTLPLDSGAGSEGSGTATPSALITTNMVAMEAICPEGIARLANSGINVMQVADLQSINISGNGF
Chain of X-box-binding protein 1 (Homo sapiens) (P17861 whole entry, looked up): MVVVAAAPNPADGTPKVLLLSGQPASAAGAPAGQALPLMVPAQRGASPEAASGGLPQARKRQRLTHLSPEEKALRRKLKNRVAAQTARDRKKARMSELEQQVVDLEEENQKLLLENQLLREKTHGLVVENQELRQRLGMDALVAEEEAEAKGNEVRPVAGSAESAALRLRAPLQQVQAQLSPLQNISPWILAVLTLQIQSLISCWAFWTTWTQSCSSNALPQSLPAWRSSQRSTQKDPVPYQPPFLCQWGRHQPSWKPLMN
Chain of Estrogen receptor (Homo sapiens) (P03372 whole entry, looked up, the tested form may be a part): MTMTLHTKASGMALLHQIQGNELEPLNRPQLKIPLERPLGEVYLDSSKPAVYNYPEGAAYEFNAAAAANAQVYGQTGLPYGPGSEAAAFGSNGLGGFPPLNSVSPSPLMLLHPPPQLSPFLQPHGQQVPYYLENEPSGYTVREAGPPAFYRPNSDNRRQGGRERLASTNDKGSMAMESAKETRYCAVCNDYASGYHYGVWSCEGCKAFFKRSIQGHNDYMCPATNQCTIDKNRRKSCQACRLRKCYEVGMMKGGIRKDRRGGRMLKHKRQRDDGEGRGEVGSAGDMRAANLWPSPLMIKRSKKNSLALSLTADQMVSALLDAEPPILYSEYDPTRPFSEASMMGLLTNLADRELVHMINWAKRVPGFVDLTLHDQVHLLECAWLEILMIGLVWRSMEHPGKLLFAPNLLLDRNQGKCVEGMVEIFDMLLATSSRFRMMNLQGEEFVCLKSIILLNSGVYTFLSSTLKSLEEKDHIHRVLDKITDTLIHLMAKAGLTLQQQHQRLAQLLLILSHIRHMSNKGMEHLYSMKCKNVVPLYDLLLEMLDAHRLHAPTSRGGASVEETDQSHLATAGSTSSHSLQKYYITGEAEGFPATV
Chain of Paired box protein Pax-6 (Homo sapiens) (P26367 whole entry, looked up): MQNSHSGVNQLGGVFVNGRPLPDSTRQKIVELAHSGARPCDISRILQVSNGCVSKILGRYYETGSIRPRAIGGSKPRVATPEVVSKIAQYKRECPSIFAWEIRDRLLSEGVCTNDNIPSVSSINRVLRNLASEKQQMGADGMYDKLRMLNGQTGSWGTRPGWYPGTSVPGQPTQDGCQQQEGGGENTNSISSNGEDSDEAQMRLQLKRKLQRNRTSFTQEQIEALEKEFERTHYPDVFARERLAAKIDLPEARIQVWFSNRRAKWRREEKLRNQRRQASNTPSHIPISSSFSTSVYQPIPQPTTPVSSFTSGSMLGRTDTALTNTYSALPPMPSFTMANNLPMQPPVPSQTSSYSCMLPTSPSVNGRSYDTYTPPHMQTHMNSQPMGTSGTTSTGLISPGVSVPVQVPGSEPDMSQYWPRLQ
Chain of Steroid hormone receptor ERR1 (Homo sapiens) (P11474 whole entry, looked up, the tested form may be a part): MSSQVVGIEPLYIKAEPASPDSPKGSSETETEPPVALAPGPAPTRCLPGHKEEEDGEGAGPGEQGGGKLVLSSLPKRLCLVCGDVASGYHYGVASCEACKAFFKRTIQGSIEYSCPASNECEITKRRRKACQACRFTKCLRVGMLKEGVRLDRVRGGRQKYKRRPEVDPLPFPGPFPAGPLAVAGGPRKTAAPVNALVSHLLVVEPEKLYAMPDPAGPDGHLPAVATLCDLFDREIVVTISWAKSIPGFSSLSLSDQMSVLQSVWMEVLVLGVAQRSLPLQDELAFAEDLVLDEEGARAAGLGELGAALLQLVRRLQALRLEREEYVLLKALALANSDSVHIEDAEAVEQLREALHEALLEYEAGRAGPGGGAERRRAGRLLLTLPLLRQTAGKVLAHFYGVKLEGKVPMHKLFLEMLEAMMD

Consider `ClC1=C(Cl)[C@]2(Cl)[C@@H]3[C@@H]4C[C@@H]([C@H]5O[C@@H]45)[C@@H]3[C@@]1(Cl)C2(Cl)Cl`, for which the call in experiment [1], in [3], in experiment [5], in [6], in experiment [7] and in [8] was inactive. For the same molecule, the molecule was called inactive in experiment [9], in experiment [11], in experiment [12] and in experiment [15]. Moreover, the concentration at half-maximal activity (AC50) (usually the concentration at which the activity in the assay is half-maximal) was 2.36 µM (active) in [2]; 81.4 µM (active) in [4]; 56.2 µM (active) in [10]; 17.6 µM (active) in experiment [13]; 5.89 µM (active) in [14].
`OCC(O)CO`: the molecule was called inactive in experiment [1], in experiment [2], in experiment [3], in experiment [4], in experiment [5] and in experiment [6]. Besides, the molecule was called inactive in experiment [7], in experiment [8], in experiment [9], in experiment [10], in experiment [11] and in experiment [12]. Besides, the molecule was called inactive in experiment [13], in experiment [16], in experiment [15] and in experiment [17]. The AC50 was 15.9 µM (active) in experiment [2], 26.1 µM (active) in experiment [3] and 85.1 µM (active) in experiment [14].
As for `Sc1ccccc1`, the outcome in experiment [1], in [2], in experiment [4], in experiment [5], in experiment [6] and in [7] was inactive. Besides, the call in [8], in [9], in [10], in experiment [11], in [12] and in [13] was inactive. In addition, the outcome in experiment [18], in [15] and in [17] was inactive. The AC50 in experiment [2] was 25.4 µM (active); in [13] it was 27.1 µM (active); in [14] it was 27.1 µM (active) and 42.2 µM (active).
On to `ClC1=C(Cl)[C@]2(Cl)[C@@H]3[C@@H](Cl)[C@H]4O[C@H]4[C@@H]3C1(Cl)C2(Cl)Cl`, for which the call in experiment [1], in experiment [3], in [4], in experiment [5], in [8] and in experiment [9] was inactive. Further, the outcome in [10], in experiment [11], in experiment [12], in [13] and in [14] was inactive. For the same molecule, the AC50 in [2] is 3.28 µM (active); in [6] it was 26.7 µM (active); in [7] it was 51.4 µM (active); in experiment [15], 36.5 µM (active).
`ClC(Cl)=C(c1ccc(Cl)cc1)c1ccc(Cl)cc1`: the AC50 in experiment [1] was 100 µM (active); in experiment [2], 4.93 µM (active) [middle of 4 runs]; in experiment [3], 31.7 µM (active) and 78.5 µM (active) and 27.1 µM (active); in experiment [5] it was 66.7 µM (active); in experiment [6], 95.5 µM (active) [middle of 4 runs]; in experiment [7], 130 µM (active) and 169 µM (active). The AC50 was 100 µM (active) in experiment [13]; 12.2 µM (active) and 4.03 µM (active) and 3.46 µM (active) in experiment [14]; 150 µM (active) in [15]. Moreover, the molecule was called inactive in [1], in experiment [3], in experiment [4], in experiment [5], in experiment [7] and in [8]. The molecule was called inactive in [9], in [10], in [11], in [12], in experiment [13] and in experiment [18]. The result in experiment [14], in experiment [15] and in [17] was inactive.
